Screening data (PubChem)
CYP2C9 inh = human CYP2C9 inhibition. P11712. CYP2C9 Supersomes, luciferin-H conversion, luminescence. inhibition, % at 5 µM. 20% of 96,000 active;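 active = blocking of liver enzyme CYP2C9 beyond about 50% at 5 µM, limit read from the data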
CYP2C19 activ = activators of human cytochrome P450 2C19 | activation factor at 5 µM | P33261 | recombinant CYP2C19, luciferin-H EGE luminescence; stronger effect = higher value; 0 = fully inhibited enzyme, 1 = untreated enzyme | AID 1025 | 96,000 tested, under 10 active;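 active = activation factor of at least 2 at 5 µM in the primary screen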;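 also: 0 = wells with 2.5 mM tranylcypromine and 1 = vehicle-only wells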
CYP2C9 act = CYP2C9 (human) activation; recombinant CYP2C9, luciferin-H conversion, luminescence; stronger effect = higher value; factor 1 = untreated enzyme, 0 = blocked; activation factor at 5 µM; 1.4% of 96,000 active; AID 1024;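 active = activation factor of 2 or more for CYP2C9 at a 5 µM dose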;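 also: 0 = sulfaphenazole-blocked wells and 1 = vehicle-only wells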
CYP2C19 inhib = human CYP2C19 inhibition; CYP2C19 Supersomes, luciferin-H EGE luminescence, 30 min; inhibition, % at 5 µM; AID 778; P33261; 21% of 96,000 active;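 active = CYP2C19 inhibition above a set limit at 5 µM in the primary screen, cut at about 50% in these data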;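 also: plate controls were negative control wells for no effect and 2.5 mM tranylcypromine positive control for full effect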
sEH inh = soluble epoxide hydrolase (human) inhibition; recombinant human sEH enzymatic activity assay; inhibition, % at 2 µM; 0.34% of 91,000 active; AID 707; in the data active = inhibition above about 80%
Target sequence (P34913 whole entry, looked up): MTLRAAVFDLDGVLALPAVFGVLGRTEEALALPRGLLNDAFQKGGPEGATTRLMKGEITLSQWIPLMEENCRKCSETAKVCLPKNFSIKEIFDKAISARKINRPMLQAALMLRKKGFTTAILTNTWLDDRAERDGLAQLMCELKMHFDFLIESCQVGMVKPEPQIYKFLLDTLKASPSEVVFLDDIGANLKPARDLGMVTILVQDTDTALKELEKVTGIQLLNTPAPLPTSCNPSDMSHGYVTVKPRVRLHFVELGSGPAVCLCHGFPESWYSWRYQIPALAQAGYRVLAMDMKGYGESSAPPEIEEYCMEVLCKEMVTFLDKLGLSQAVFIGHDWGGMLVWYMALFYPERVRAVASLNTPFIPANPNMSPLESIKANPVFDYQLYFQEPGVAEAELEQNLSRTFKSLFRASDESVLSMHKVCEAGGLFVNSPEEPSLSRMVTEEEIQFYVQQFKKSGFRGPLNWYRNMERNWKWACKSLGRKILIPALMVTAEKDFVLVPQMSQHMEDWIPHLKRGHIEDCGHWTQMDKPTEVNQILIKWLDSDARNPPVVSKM
sEH act = activators of human soluble epoxide hydrolase; P34913; purified human sEH enzymatic activity, activator screen; activation, % at 2 µM; 0.04% of 91,000 active; AID 717; in the data active = activation above about 37%
Active calls of the source: *; / = no result shown. Compounds with a hit are over-represented: about 27% of the library has one in this group of screens.

SMILES	CYP2C9 inh	CYP2C19 activ	CYP2C9 act	CYP2C19 inhib	sEH inh	sEH act
CC1CN(Cc2cc(=O)[nH]c(C(C)C)n2)CC(C)O1 (centres undefined)	20	0.9	0.8	10	1	1
O=C(NC1CCCC1)C1CCCN(S(=O)(=O)c2cccc3cccnc23)C1 (centres undefined)	-160	0.9	2.6*	8	17	-17
Cc1cc(NCc2ccccc2)nc2ccccc12	/	/	/	/	-2	6
CS(=O)(=O)N1N=C(c2ccc(Br)cc2)CC1c1cccs1 (centres undefined)	35	0.1	0.6	92*	-11	13
O=S(=O)(Nc1nc2ccccc2nc1NCc1ccco1)c1ccccc1	98*	1.2	0	-21	-1	0
Cc1cc(C)cc(N(CC(=O)NCc2ccco2)C(=O)CCC(=O)Nc2ccccn2)c1	24	0.4	0.8	61*	/	/
O=C(NCc1ccco1)c1cc2nc(-c3ccc4c(c3)OCO4)cc(C(F)(F)F)n2n1	83*	0.2	0.2	77*	-16	17
O=C(CN1C(=O)CC(c2ccccc2)=Nc2ccccc21)NCc1ccco1	71*	0.6	0.3	40	-11	11
O=C(Nc1ccccc1N1CCCC1)c1cc2ccccc2o1	13	0.8	0.9	16	3	-2
O=C(Nc1ccc(C(F)(F)F)cc1Cl)c1ccc(Cn2cc(Br)cn2)o1	-25	0.7	1.2	31	52	-50
COc1ccc(/C=N/NC(=O)c2ccc(COc3ccccc3Cl)o2)cc1	50	0.6	0.5	35	84*	-84
CCCCC(=O)Nc1ccc(C(=O)N2CCC(C(=O)OCC)CC2)cc1	54*	0.3	0.5	68*	-4	4
CCOC(=O)C(C)Oc1cccc2c(=O)n(CC(=O)Nc3ccc(OCC)cc3)ccc12 (centres undefined)	21	0.9	0.8	8	-1	0
Cc1cc(Oc2cnn(C(C)(C)C)c(=O)c2Cl)cc(C(C)C)c1	/	/	/	/	-22	21
C=CCn1c(=O)c2ccccc2n2c(SCc3csc(-c4ccccc4)n3)nnc12	25	0.7	0.7	29	/	/
C/C(=C\C(=O)c1ccccc1)NCc1ccc(F)cc1	4	0.7	1	34	6	-2
COc1ccc(-n2c(Cc3cccn3C)nnc2SCC(=O)Nc2ccc(Cl)cc2)cc1	85*	0.6	0.1	37	2	-3
CCCC(=O)OCC(=O)Nc1ccc(OC(F)F)cc1	47	0.4	0.5	59*	-12	13
COc1ccc(C2Nc3ccccc3C(=O)N2c2ccccc2)cc1COc1ccccn1 (centres undefined)	59*	0.7	0.4	30	4	-3
COc1cc(Br)cc2cc(C(=O)N3CCN(c4ccccn4)CC3)c(=O)oc12	57*	0.3	0.4	74*	10	-9
CC1(c2ccccc2)NC(=S)N2C1NC(=S)N2c1ccccc1 (centres undefined)	33	0.3	0.7	70*	-8	7
CCCC1S/C(=N/N=C/c2ccc(C)cc2)N(Cc2ccc(OC)cc2)C1=O (centres undefined)	5	1.1	0.9	-10	14	-11
Cc1ccc(NC(=O)c2noc3c2CCc2ccccc2-3)cc1	-34	1.1	1.3	-7	-11	11
CC(C)CC(=O)NC(=S)Nc1ccccc1C(=O)Nc1ccccc1	27	0.7	0.7	33	4	-6
Cc1cc(C)c2c3c(sc2n1)C(=O)N(Cc1ccccc1)CC(=O)N3	10	0.7	0.9	30	2	-3
SMILES	CYP2C9 inh	CYP2C19 activ	CYP2C9 act	CYP2C19 inhib	sEH inh	sEH act
COc1cc(OC)c(CN2CCCCCCC2)cc1Br	0	0.6	1	37	-9	9
COc1ccc(CCNC(=O)CCNS(=O)(=O)c2ccc3c(c2)CCN3C(C)=O)cc1OC	61*	0.9	0.4	9	/	/
Cc1c(C(=O)NCc2ccccn2)sc2nc(-c3ccccc3)cn12	14	0.9	0.9	14	/	/
COc1ccc(C(=S)Nc2ccc(C)cc2)cc1	14	0.7	0.9	32	-1	4
Cc1cc(C)c(S(C)(=O)=O)c(Oc2ccc(C(C)(C)C)cc2)n1	86*	0.6	0.1	35	-18	18
CCOC(=O)c1ccccc1NC(=O)c1ccccc1NS(C)(=O)=O	74*	0.4	0.3	55*	3	0
O=C(CCNS(=O)(=O)c1cccs1)N1CCc2ccccc2C1	3	0.4	1	59*	-5	3
O=C(c1ccc(Br)o1)N1CCN(c2ncccn2)CC1	26	0.8	0.7	17	-15	13
COc1ccc(S(=O)(=O)N(CCc2ccccc2)CC(=O)O)cc1C	73*	0.4	0.3	62*	-14	11
Cc1nn2cc(-c3ccccc3)nc2[nH]c1=O	74*	0.9	0.3	5	5	-8
O=C(/C=C/c1ncc(C(F)(F)F)cc1Cl)OCc1ccccc1	-19	1.1	1.2	-8	-9	12
COc1ccc(OC)c(C(c2nnnn2CCC(C)C)N2CCN(C(=O)c3ccco3)CC2)c1 (centres undefined)	74*	0.3	0.3	67*	/	/
CCc1[nH]nc2c1C1(C(=O)N(Cc3ccccc3)c3ccccc31)C(C#N)=C(N)O2 (centres undefined)	88*	0.1	0.1	85*	-5	5
O=c1cc(CN2CCN(CCO)CC2)c2cc3c(cc2o1)CCC3	-13	1	1.1	1	-8	9
O=c1n(Cc2ccccc2)c2cc(Cl)cnc2n1Cc1ccccc1	9	0.8	0.9	23	-7	8
Cc1ccc(N2CCN(C(=O)c3ccccc3F)CC2)c(C)c1	89*	0	0.1	100*	6	-6
Cc1cccc(-n2c(SCc3cc(=O)n4c(C)cccc4n3)nc3[nH]ncc3c2=O)c1	-2	0.7	1	28	-21	18
COCCNC(C(=O)Nc1cc(Cl)cc(Cl)c1)c1ccccc1 (centres undefined)	70*	0.5	0.3	54*	12	-10
NC(=O)c1c(NC(NC(=O)c2ccco2)(C(F)(F)F)C(F)(F)F)sc2c1CCCC2	21	0.8	0.8	20	1	-2
Cc1ccc(NC(=O)COS(=O)c2ccc(C)cc2)cc1 (centres undefined)	44	0.7	0.6	32	-1	1
c1ccc(Cc2nc3ccccc3o2)cc1	4	0.7	1	34	-3	-2
COc1ccc(C2(O)CCN(C(=O)Cc3cccnc3)CC2)cc1	16	0.4	0.8	58*	/	/
CCc1nnc(NC(=O)c2ccc3c(c2)C(=O)N(CC)C3=O)s1	/	/	/	/	-5	2
O=C(c1cccs1)N1CCN(S(=O)(=O)N2CCOCC2)CC1	-9	0.4	1.1	58*	-3	9
CCOc1ccccc1NC(=O)CSc1nnc(CNC(=O)COc2ccc(Cl)cc2)o1	-98	0.8	2*	22	21	-21
Cn1c(=O)[nH]c(=O)c2c1nc(N1CCOCC1)n2CCCSc1ncccn1	7	1.1	0.9	-9	-12	12
Cc1ccc2c(c1)-c1c(cnn1CC(=O)Nc1ccccc1N1CCN(C)CC1)CO2	26	1	0.7	-2	/	/
Cc1cc(C)c2[nH]c(=O)c(C(c3nnnn3C3CCCC3)N3CCOCC3)cc2c1 (centres undefined)	-10	1.1	1.1	-14	/	/
COCCn1c(SCC(=O)NCc2ccco2)nnc1-c1c[nH]c2ccccc12	31	0.8	0.7	24	-11	10
